NCF1 inh = inhibitors of human p47phox binding | p47phox/p22phox peptide binding, fluorescence polarization, 2 h | P14598 | inhibition, % at 24.7 µM | actives 0.53% (n = 220,000) | AID 1274;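 active = inhibition above about 30%, limit read from the data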;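 note: 0% = p47phox with labelled peptide and 100% = labelled peptide alone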
Target sequence (P14598 whole entry, looked up): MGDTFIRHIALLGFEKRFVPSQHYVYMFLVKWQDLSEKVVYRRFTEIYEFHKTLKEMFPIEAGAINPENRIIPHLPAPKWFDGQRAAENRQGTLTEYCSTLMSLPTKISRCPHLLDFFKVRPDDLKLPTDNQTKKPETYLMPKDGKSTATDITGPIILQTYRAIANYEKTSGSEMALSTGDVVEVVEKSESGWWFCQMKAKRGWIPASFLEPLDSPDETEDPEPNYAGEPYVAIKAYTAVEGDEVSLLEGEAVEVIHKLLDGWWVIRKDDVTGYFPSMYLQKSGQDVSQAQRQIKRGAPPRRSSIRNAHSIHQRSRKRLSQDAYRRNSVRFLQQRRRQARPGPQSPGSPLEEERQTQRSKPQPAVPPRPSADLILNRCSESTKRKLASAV
Mcl1-Noxa inh = disrupts binding of human Mcl-1 to Noxa peptide; Q07820; TR-FRET Mcl-1/Noxa peptide binding, 2 h; inhibition, % at 21.7 µM; actives 1.5% (n = 220,000);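 active = compounds that cut the protein-peptide binding signal by more than 50% relative to plate controls in a single-dose test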;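 note: His-tagged Mcl-1 with rhodamine Noxa BH3 peptide and terbium anti-His antibody; 0% = Mcl-1 plus Noxa peptide wells and 100% = peptide-only wells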
Mcl-1 Bim block = inhibitors of Bim-Mcl-1 interaction, human. Q07820. inhibition, % at 10 µM. actives 0.1% (n = 190,000). AID 1009. Bead-based flow cytometry, Bim peptide-Mcl-1 binding; in the data active = inhibition above about 40%;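 note: 0% = no compound tracer wells and 100% = peptide blocker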
Mcl1 Bid PPI = disrupts binding of human Mcl-1 to Bid peptide. Q07820. TR-FRET Mcl-1/Bid-Dy647 peptide binding, 1536-well. inhibition, % at 21.7 µM. actives 0.97% (n = 220,000);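 active = compounds that cut the binding signal by more than half at the single screening dose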;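 note: His-tagged Mcl-1 with europium anti-His antibody binding Bid BH3 peptide; 0% = Mcl-1 plus peptide wells and 100% = peptide-only wells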
m-calpain inh = calpain II (pig) inhibition. purified calpain II, fluorogenic peptide substrate, 30 min. inhibition, % at 16 µM. actives 0.37% (n = 220,000). AID 1236;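 active = inhibition above about 50%, limit read from the data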
14-3-3 Bad PPI = disrupts binding of bovine 14-3-3 zeta to phospho-Bad peptide | inhibition, % at 21.7 µM | TR-FRET 14-3-3zeta/Dy647-pBad peptide displacement, 1 h | actives 0.71% (n = 220,000) | P63103;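 active = inhibition above about 70%, limit read from the data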;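 note: 0% = full 14-3-3 plus peptide FRET controls and 100% = background without 14-3-3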
Numbers without * were called inactive; nt = not tested or not shown. Most compounds without a hit are left out; they make up all but 3.4% or so of the library.

SMILES	NCF1 inh	Mcl1-Noxa inh	Mcl-1 Bim block	Mcl1 Bid PPI	m-calpain inh	14-3-3 Bad PPI
CCOP(=O)(O)c1ccccc1OCCOCCOc1ccccc1P(=O)(O)OCC	-20	54*	-1	30	5	31
O=c1c(CN2CCN(Cc3ccccc3)CC2)coc2ccc(Cl)cc12	3	15	-2	93*	25	72*
O=[N+]([O-])c1ccc(/C=N/n2cnc3ccccc32)s1	-7	10	0	-8	6	5
CCOC(=O)Cn1c2ccc(OC)cc2c2nc3ccccc3nc21	-2	26	3	59*	-29	35
CCc1nnc(NC(=O)CSc2ccc(-c3ccco3)nn2)s1	3	59*	-2	-36	-130	5
O=C(CSc1nc(-c2ccccc2)cc(C(F)(F)F)n1)N1CCOCC1	-6	19	1	77*	12	3
O=[N+]([O-])c1ccc(N=Cc2sc3ccccc3c2O)cc1	-48	33	-2	23	17	-5
COc1cccc2c(=O)c3cccc(N)c3[nH]c12	14	74*	1	-29	-13	2
COc1ccc2[nH]c(C)c(CCNC(=S)Nc3cc(C)cc(C)c3)c2c1	-9	4	-2	-15	-15	-9
Cc1ccc(P(=O)(CSC(=N)N)c2ccc(C)cc2)cc1	1	13	-5	-7	14	-4
CCOC(=O)C1=C(N)Oc2c(oc(CO)cc2=O)C1c1ccccc1 (stereo unspecified)	-1	9	17	1	15	1
COc1ccc(NCC(=O)N/N=C/c2cc([N+](=O)[O-])ccc2N2CCCC2)cc1	-5	28	0	-49	-44	-8
CC1C(=O)Nc2ccccc2N1C(=O)c1ccccc1 (stereo unspecified)	-4	-15	0	-17	-23	-10
CCOC(=O)C1=C(C)N(c2ccc(C)cc2)C(=O)/C1=C\c1ccc(O)c(OC)c1	-13	39	nt	-164	8	26
O=c1cc(N2CCCCC2)c(-c2ccccc2)nn1Cc1ccc(Cl)cc1Cl	2	-15	0	-21	54*	5
CCC(c1nnnn1CCc1ccccc1)N1CCN(C(=O)c2ccco2)CC1 (stereo unspecified)	-11	25	0	19	-21	75*
COc1cc(OC)cc(-c2cc3nc(C)c(CCC(=O)O)c(C)n3n2)c1	-10	33	0	62*	-122	66
COc1cc(CNCCSc2nnnn2C)cc(Br)c1OCc1ccccc1	-17	7	-2	-11	9	-5
CSc1cnn(Cc2ccccc2)c(=O)c1SCc1ccccc1	1	99*	-7	-13	19	-4
Cc1cc2c(C)cc(=O)[nH]c2cc1NC(=O)CCl	-13	25	nt	5	-8	5
CC(C)CC(=O)Nc1ncc([N+](=O)[O-])s1	-11	50	nt	-26	25	8
COc1cc(/C=C2\SC(=O)NC2=O)ccc1Oc1ccc([N+](=O)[O-])cc1[N+](=O)[O-]	-3	87*	-2	-105	15	20
CC(=O)Nc1ccc(S(=O)(=O)NC2(C(F)(F)F)C(=O)Nc3c2c(=O)[nH]c(=O)n3C)cc1 (stereo unspecified)	-7	-34	-2	-77	3	30
Cc1ccsc1-c1nc(CN2C[C@@H](C)O[C@@H](C)C2)c(C)o1	-4	12	-1	-38	8	0
CCOC(=O)CN(C(=O)CSc1nnc2c(n1)[nH]c1ccc(F)cc12)c1ccccc1	-13	8	3	4	59*	-9
Cc1ccc(NCc2ccco2)cc1C	-2	15	-2	9	-29	71*
Cc1ccc(C(c2c(C)n(C)n(-c3ccccc3)c2=O)c2c(C)n(C)n(-c3ccccc3)c2=O)s1	-8	-56	0	-51	-1	-16
